# p47phox inh: p47phox (human) inhibition; p47phox/p22phox peptide binding, fluorescence polarization, 2 h; AID 1274; 220,000 compounds, 0.53% hits; inhibition, % at 24.7 µM;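 also: 0% = p47phox with labelled peptide and 100% = labelled peptide alone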
# 14-3-3 Bad inh: disrupts binding of bovine 14-3-3 zeta to phospho-Bad peptide | P63103 | 220,000 compounds, 0.71% hits | inhibition, % at 21.7 µM | TR-FRET 14-3-3zeta/Dy647-pBad peptide displacement, 1 h | AID 781;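 active = inhibition above about 70%, limit read from the data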;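 also: 0% = full 14-3-3 plus peptide FRET controls and 100% = background without 14-3-3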
# eIF4E-4G inh: blocks eIF4E binding to eIF4G; TR-FRET eIF4E-eIF4GI(517-606) binding, 2 h; inhibition, % at 21.7 µM; 220,000 compounds, 0.37% hits;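 also: 0% = full FRET control wells and 100% = background wells lacking eIF4GI fragment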
# Mcl1-Bid inh: disrupts binding of human Mcl-1 to Bid peptide | Q07820 | TR-FRET Mcl-1/Bid-Dy647 peptide binding, 1536-well | inhibition, % at 21.7 µM | 220,000 compounds, 0.97% hits | AID 1021;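 active = compounds that cut the binding signal by more than half at the single screening dose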;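 also: His-tagged Mcl-1 with europium anti-His antibody binding Bid BH3 peptide; 0% = Mcl-1 plus peptide wells and 100% = peptide-only wells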
# Target sequence (Q07820 whole entry, looked up): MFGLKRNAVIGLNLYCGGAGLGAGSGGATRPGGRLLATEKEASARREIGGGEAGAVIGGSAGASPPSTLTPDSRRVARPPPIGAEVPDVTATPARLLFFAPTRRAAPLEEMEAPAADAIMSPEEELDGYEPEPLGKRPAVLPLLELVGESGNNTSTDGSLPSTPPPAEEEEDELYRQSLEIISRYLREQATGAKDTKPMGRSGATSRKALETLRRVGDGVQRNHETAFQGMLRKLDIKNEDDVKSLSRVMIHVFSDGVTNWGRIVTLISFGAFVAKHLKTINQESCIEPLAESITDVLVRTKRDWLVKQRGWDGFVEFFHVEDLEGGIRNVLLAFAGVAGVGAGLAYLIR
# Mcl1 Noxa PPI: Mcl-1/Noxa interaction inhibition; AID 1022; TR-FRET Mcl-1/Noxa peptide binding, 2 h; inhibition, % at 21.7 µM; Q07820; 220,000 compounds, 1.5% hits;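 active = compounds that cut the protein-peptide binding signal by more than 50% relative to plate controls in a single-dose test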;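 also: His-tagged Mcl-1 with rhodamine Noxa BH3 peptide and terbium anti-His antibody; 0% = Mcl-1 plus Noxa peptide wells and 100% = peptide-only wells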
# Bim-Mcl-1: disrupts Bim peptide binding to human Mcl-1; 190,000 compounds, 0.1% hits; inhibition, % at 10 µM; Q07820; Bead-based flow cytometry, Bim peptide-Mcl-1 binding; AID 1009; in the data active = inhibition above about 40%;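 also: 0% = no compound tracer wells and 100% = peptide blocker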
# * = called active by the depositor; x = not tested or not shown. Sampled rows, rich in hits. Any-hit rate of the full collection: about 3.4%.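 The calls were made as follows, unless noted: active = inhibition above about 30% (limit read from the data); inactive = the rest.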
SMILES,p47phox inh,14-3-3 Bad inh,eIF4E-4G inh,Mcl1-Bid inh,Mcl1 Noxa PPI,Bim-Mcl-1
O=C(O)CCCC(=O)Nc1ccc(Oc2ncnc3cc(Cl)ccc23)nc1,-3,-12,0,-12,23,x
COc1ccc2[nH]c(=O)c(CN(C3CCCCC3)C(c3nnnn3Cc3ccco3)C(C)C)cc2c1 (stereo not given),-86,-10,5,-17,57*,-10
O=C(/C=C/c1ccco1)Nc1cccc(C(=O)Nc2ccccc2C(=O)O)c1,-39,24,7,6,57*,x
CCn1cc(CN2CCc3c([nH]c4ccccc34)C2c2cccc(OC)c2)c(C)n1 (stereo not given),-3,-11,3,-58,-3,0
O=C(Cc1cccs1)NNC(=O)C12CC3CC(CC(C3)C1)C2,-2,-14,1,0,5,-1
COc1cc(Cl)c(C)cc1NC(=S)NN,-11,1,0,-38,7,-13
COc1ccccc1COCC(O)CNCC1(N2CCCCC2)CCCCC1 (stereo not given),-6,62,4,62*,12,-2
COc1ccc2o/c(=N\O)c(C(=O)Nc3ccccc3OC)cc2c1,-12,4,-6,14,60*,-7
CCC(=O)Nc1nnc(Sc2ccc(N(C)C)cc2)s1,17,1,-2,-44,14,-2
COc1ccc(-c2nn3c(-c4ccco4)nnc3s2)cc1OC,-8,x,x,-30,35,20
Cc1cc(C)cc(Oc2nn[nH]n2)c1,1,71*,-2,2,19,9
CSc1nc(N(C)CCO)c2sc3nc(-c4ccco4)c4c(c3c2n1)CCC4,-21,9,26,93*,103*,8
Cc1cc([N+](=O)[O-])nn1CCC(=O)Nc1nccs1,0,-6,-1,-22,0,0
CC1CN(C(=O)c2ccc(C(=O)c3ccccc3)cc2)CC(C)O1 (stereo not given),9,-14,7,2,7,-1
CCN(CC)c1ccc(NC(=O)CCCCCN2C(=O)c3ccccc3C2=O)cc1,7,17,2,-2,63*,0
CC1CC(C)CN(C2CCN(Cc3cccnc3)CC2)C1 (stereo not given),-8,79*,5,29,17,-2
CC1=C(C#N)C(=O)N(C2CCS(=O)(=O)C2)C(=O)/C1=C\c1ccc(C)o1 (stereo not given),-21,20,38*,4,93*,x
CCCc1cc(=O)oc2cc(C)cc(O)c12,147*,x,x,-87,21,-3
CCC(C)Nc1nc(-c2ccc3c(c2)NC(=O)CO3)cs1 (stereo not given),-13,81*,11,21,14,2
COC(=O)c1ccc(-c2ccc(/C=N/NC(=O)Cc3nnc(N)s3)o2)cc1,-7,7,3,-24,48,x
CCOC(=O)c1c(C)n(-c2ccc(C)cc2)c2c(C(C(C)=O)C(=O)O)c(Br)c(O)c(O)c12 (stereo not given),-7,4,2,-42,24,0
O=[N+]([O-])c1cc([N+](=O)[O-])c2c(=Nc3ccccc3)n(-c3ccccc3)n(O)c2c1,29,-3,3,-28,62*,11
Oc1ccc(Br)cc1-c1cc(-c2ccccc2)n[nH]1,-20,-2,6,1,23,-4
COc1ccc(NC(=S)NNc2ccc(S(=O)(=O)Nc3ccccc3C(=O)O)cc2[N+](=O)[O-])cc1,11,14,9,73*,88*,x
COc1ccc(Br)c(C(=O)Nc2ccc(F)cc2)c1,-7,1,-2,-12,-7,x
NS(=O)(=O)c1ccc(NCc2ccccc2OCc2ccccc2F)cc1,-9,82*,10,-14,17,-2
CC(C)NC(=O)Cn1cc(C(=O)C2CC2)c2ccccc21,-8,-8,3,-23,12,0
COc1ccc(OCc2nc(-c3ccc(F)c(F)c3)cs2)cc1,-13,-7,-1,-1,-20,x
CN(C)c1ccc(NC(=O)CN2CCC(N3CCCCC3)CC2)cc1,-1,75*,-5,-17,35,0
CCOC(=O)C(C(C)=O)c1c(Br)c(O)c(O)c2c(C(=O)c3ccc(C)cc3)coc12 (stereo not given),-16,25,6,20,68*,4

# Screens from PubChem BioAssay.
